Measurements from PubChem BioAssay.

Target: Voltage-gated potassium channel subunit beta-2 (Rattus norvegicus) (UniProt P62483)
Test: inhibitors of rat Kvbeta2 reductase activity – biochemical, NADPH fluorescence, primary screen (AID 622);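 further: slope of raw intensity against log time taken from 70 to 1610 s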
Settings: recombinant KvBeta, 4-cyanobenzaldehyde reduction, at 10 µM, active compounds read high

Chain of Voltage-gated potassium channel subunit beta-2 (Rattus norvegicus) (P62483 whole entry, looked up): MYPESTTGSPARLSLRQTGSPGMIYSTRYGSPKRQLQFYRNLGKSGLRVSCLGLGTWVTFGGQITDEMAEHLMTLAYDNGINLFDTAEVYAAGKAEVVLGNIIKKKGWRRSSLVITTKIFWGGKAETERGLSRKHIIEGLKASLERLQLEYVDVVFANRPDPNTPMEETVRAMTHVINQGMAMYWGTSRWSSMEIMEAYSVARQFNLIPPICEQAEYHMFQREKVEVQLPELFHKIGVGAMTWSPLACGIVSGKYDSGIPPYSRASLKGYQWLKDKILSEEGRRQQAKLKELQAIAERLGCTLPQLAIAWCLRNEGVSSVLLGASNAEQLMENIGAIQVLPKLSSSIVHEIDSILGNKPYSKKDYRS

Fluorescence slope, inactive:
CC(=O)Oc1oc(-c2ccccc2)nc1/C=N/c1ccccn1 -0.383
COc1ccc(OC)c(N=C(C)C2=C(O)COC2=O)c1 -0.404
CC[C@H]1CN2CCc3cc(OC)c(OC)cc3[C@@H]2C[C@@H]1C[C@H]1NCCc2cc(OC)c(OC)cc21 -0.553
COc1ccc(OCC(=O)OCCN(C)C)cc1 -0.383
COc1cccc(C(=O)OCCN(C)C(C)(C)C)c1 -0.414
Cc1nnc(NS(=O)(=O)c2ccc(N)cc2)s1 -0.526
COc1ccc([C@@H]2Sc3ccccc3N(CCN(C)C)C(=O)[C@@H]2OC(C)=O)cc1 -0.507
O=C(CCN1CCCC1Cc1ccccc1)c1ccc2c(c1)OCCO2 (configuration not stated) -0.423
Fc1ccc(C(c2ccc(F)cc2)N2CCN(C/C=C/c3ccccc3)CC2)cc1 -0.463
COc1ccc[nH]c1=O -0.41
CCC(=O)Oc1oc(-c2ccccc2)nc1C=Nc1ccccc1OC -0.381
O=C(O)c1ccc(COCC(F)(F)C(F)F)o1 -0.428
Cc1nc2sc(C)c(C)c2c(=O)o1 -0.39
CC1(C)S[C@@H]2[C@H](NC(=O)[C@H](N)c3ccccc3)C(=O)N2[C@H]1C(=O)O -0.459
O=P(Cc1nnco1)(c1ccccc1)c1ccccc1 -0.431
Nc1nc2c(ncn2COCCO)c(=O)[nH]1 -0.446
c1ccc2c(c1)nc(CN1CCOCC1)n1c3ccccc3nc21 -0.309
CCC(NC(=O)Nc1nnc(C(F)(F)F)s1)(C(F)(F)F)C(F)(F)F -0.449
CCOC(=O)C(Oc1ccc(=O)[nH]n1)C(C)=O (configuration not stated) -0.398
CC1=NS(=O)(=O)c2cc(Cl)ccc2N1 -0.43
CCCCOc1ccccc1P(=O)(O)CP(=O)(c1ccccc1)c1ccccc1 -0.436
COc1cccc(C(=O)NCC(=O)n2nc(C)cc2C)c1 -0.462

Target: Voltage-gated potassium channel subunit beta-2 (Rattus norvegicus) (UniProt P62483)
Test: enhancers of rat Kvbeta2 NADPH turnover – biochemical, NADPH fluorescence, primary screen (AID 623;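 active means NADPH fluorescence slope more negative than the mean of all samples by about 3 SD, 99.7% confidence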;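 further: fluorescence intensity change per second fitted from 20 to 320 s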)
Settings: Recombinant KvBeta, NADPH fluorescence decrease slope, 10 min; at 10 µM; active compounds read low

NADPH fluorescence slope, inactive:
O=C(NCC1CCCCN1)c1cc(OCC(F)(F)F)ccc1OCC(F)(F)F (configuration not stated) -5.3e-05
CN1CC(=O)Nc2ccc(F)cc2C1=O -5.5e-06
CN1CCN(C2=Nc3cc(Cl)ccc3Nc3ccccc32)CC1 -6.9e-05
COc1cc(C)nc(Oc2ccc(=O)[nH]n2)n1 -4e-05
CCN(CC)CCNC(=O)c1ccc(N)cc1 -0.000102
C1CNCCNCCCNCCNC1 -6.6e-05
O=C(CCCN1CCC(O)(c2ccc(Cl)cc2)CC1)c1ccc(F)cc1 -4.2e-05
CCCOc1cccc(CN2CCCCC2c2cccnc2)c1 (configuration not stated) 1.8e-06
COc1ccc(-c2coc3cc(O)cc(O)c3c2=O)cc1 -4.1e-06
CN(C)CCCN1c2ccccc2CCc2ccccc21 -3.3e-05
Cc1cccc(OCC(=O)NCC(=O)n2nc(C)cc2C)c1 -9.5e-06
COCCN(Cc1ccccc1)P(=O)(O)c1ccccc1OCC(=O)O -4.4e-05
Oc1oc(-c2ccccc2)nc1C=NCc1ccncc1 7.6e-07
CCC1=Nc2ccccc2NC2=C1C(=O)CCC2 -3.7e-05
CC[C@]1(O)C[C@@H]2CN(CCc3c([nH]c4ccccc34)[C@@](C(=O)OC)(c3cc4c(cc3OC)N(C)[C@H]3[C@@](O)(C(=O)OC)[C@H](OC(C)=O)[C@]5(CC)C=CCN6CC[C@]43[C@@H]65)C2)C1 -2.5e-05
CC(=O)O[C@@]12CO[C@@H]1C[C@H](O)[C@@]1(C)C(=O)[C@H](O)C3=C(C)[C@@H](OC(=O)[C@H](O)[C@@H](NC(=O)OC(C)(C)C)c4ccccc4)C[C@](O)([C@@H](OC(=O)c4ccccc4)[C@H]21)C3(C)C -5.5e-05
CC(=O)Oc1oc(-c2ccccc2)nc1/C=N/c1ccccn1 -5.8e-05
COc1ccc(OC)c(N=C(C)C2=C(O)COC2=O)c1 6.7e-06
CC[C@H]1CN2CCc3cc(OC)c(OC)cc3[C@@H]2C[C@@H]1C[C@H]1NCCc2cc(OC)c(OC)cc21 -3.6e-05
COc1ccc(OCC(=O)OCCN(C)C)cc1 -2.2e-05
